Screening results from PubChem BioAssay.
A selection: hits, their analogues and other compounds. The true share with any hit is near 2.9%.
CRFR2-BP ag – agonists of CRF-BP/CRF-R2 complex, primary screen, cell-based, HEK293, calcium dye fluorescence, uHTS. calcium dye fluorescence (FLIPR); percent of saturating CRF peptide response. activation, % at 13.2 µM. hit rate 0.46% among 350,000. AID 588473, 2011;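 active = activation of at least 50%, plus an integration ratio under a set limit after plate pattern correction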;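 also: plate controls were neutral control wells without compound for no effect and CRF at EC100 for full effect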
MEKK2mut PB1 HTS – MEK5 binding signal on mutant MEKK2 PB1, primary screen, biochemical, multiplex bead flow cytometry, Alexa488-MEK5 | hit rate 0.35% among 290,000 | Alexa488-MEK5 binding to MEKK2 mutant | percent response, % at 10 µM | AID 1530, 2009; in the data active = percent response above about 24%, passing the limit was not always enough
MEKK3 PB1 HTS – modulators of MEKK3-MEK5 PB1 binding, primary screen, biochemical, wildtype MEKK3, multiplex bead flow cytometry, Alexa488-MEK5. Mitogen-activated protein kinase kinase kinase 3 (Homo sapiens), Q99759. bead-based flow cytometry, Alexa488-MEK5 binding to MEKK3; actives lie on both sides; 0 = blocked by unlabeled MEK5, 100 = vehicle. binding response (% of control), % at 10 µM. hit rate 1.4% among 290,000;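 active = binding response more than 3 SD above or below the average of its plate-row segment, actives on both sides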;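 also: Alexa488 bead fluorescence after subtracting the streptavidin-only scavenger bead signal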
CRFR2-BP antag – antagonists of CRF-BP/CRF-R2 complex, primary screen, cell-based, HEK293, calcium dye fluorescence, uHTS | CRF-induced calcium fluorescence | inhibition, % at 11.8 µM | hit rate 0.59% among 350,000;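 active = inhibition of the ligand-induced calcium signal above about 50% at the single tested concentration, limit read from the data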
MEKK2 WT-MEK5 – modulators of MEK5 binding to wildtype MEKK2, primary screen, biochemical, multiplex bead flow cytometry, Alexa488-MEK5. hit rate 1.1% among 290,000. Alexa488-MEK5 binding to MEKK2 WT; actives lie on both sides. Mitogen-activated protein kinase kinase kinase 2 (Homo sapiens), Q9Y2U5. binding response (% of control), % at 10 µM; in the data active = binding response below about 67% or above about 130%
ABCB6 inh MLPCN – ABCB6 transporter inhibitors, primary screen, K562-ABCB6 cells, flow cytometry, MLPCN library; ATP-binding cassette sub-family B member 6 (Homo sapiens), Q9NP58; K562-ABCB6 porphyrin accumulation, 1 h; active compounds read low; fluorescence ratio to DMSO, % at 10 µM; hit rate 0.19% among 360,000; AID 602162, 2011;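 active = fluorescence ratio to DMSO below 75%, the collection mean minus 3 SD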;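 also: signal is porphyrin accumulated inside mitochondria; 100% equals median channel fluorescence of DMSO control wells; lower ratio means ABCB6 inhibition with less porphyrin fluorescence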
Target sequence (Q9NP58 whole entry, looked up): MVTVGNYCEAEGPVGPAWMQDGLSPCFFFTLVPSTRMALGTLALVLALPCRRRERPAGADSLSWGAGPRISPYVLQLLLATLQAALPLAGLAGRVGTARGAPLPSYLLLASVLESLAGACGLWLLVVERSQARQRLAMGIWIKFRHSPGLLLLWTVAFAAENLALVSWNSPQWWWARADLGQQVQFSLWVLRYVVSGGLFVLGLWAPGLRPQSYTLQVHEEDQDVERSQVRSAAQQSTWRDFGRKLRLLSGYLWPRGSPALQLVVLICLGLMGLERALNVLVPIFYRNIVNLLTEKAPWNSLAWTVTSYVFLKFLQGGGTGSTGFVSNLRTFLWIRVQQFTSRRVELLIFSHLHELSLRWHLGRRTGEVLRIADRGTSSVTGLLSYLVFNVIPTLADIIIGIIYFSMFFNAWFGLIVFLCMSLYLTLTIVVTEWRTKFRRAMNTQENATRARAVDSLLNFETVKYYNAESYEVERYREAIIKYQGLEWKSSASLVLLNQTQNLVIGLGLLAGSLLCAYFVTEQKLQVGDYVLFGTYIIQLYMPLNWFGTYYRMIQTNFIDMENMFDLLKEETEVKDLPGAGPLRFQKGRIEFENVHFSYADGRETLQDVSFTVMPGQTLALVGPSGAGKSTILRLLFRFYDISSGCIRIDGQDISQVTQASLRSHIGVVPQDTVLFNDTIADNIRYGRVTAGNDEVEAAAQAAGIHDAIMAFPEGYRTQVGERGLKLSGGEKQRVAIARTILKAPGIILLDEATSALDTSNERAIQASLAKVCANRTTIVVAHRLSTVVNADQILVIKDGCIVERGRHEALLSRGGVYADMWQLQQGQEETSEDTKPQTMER
An asterisk follows results filed as active; · = no result given; [ ] = dose if it differs, or a comment.

SMILES	CRFR2-BP ag	MEKK2mut PB1 HTS	MEKK3 PB1 HTS	CRFR2-BP antag	MEKK2 WT-MEK5	ABCB6 inh MLPCN
O=C(c1ccncc1)N1CCc2ccccc2C1	1.1	-3.0	101.0	-2.2	98.0	98.0
COc1cccc(CN2CCNC(=O)C2CC(=O)NCc2cn3cccc(C)c3n2)c1OC (stereo not drawn)	-3.2	1.0	100.0	13.7	105.0	103.0
O=C1/C(=C/c2cccnc2)SC(=S)N1Cc1ccco1	-3.7	·	·	16.0	·	101.0
CCN(Cc1cnn(C)c1)C(=O)c1ccc2nc(Cc3cccc(Cl)c3)oc2c1	-1.6	1.0	102.0	6.2	99.0	100.0
COc1ccc(-n2cnnc2SCC(=O)Nc2cc(S(=O)(=O)N3CCCCC3)ccc2C)cc1	-0.3	2.0	105.0	-9.9	111.0	97.0
CCCCN(C(=O)c1ccc(C)c(S(=O)(=O)N2CCOCC2)c1)c1c(N)n(CCCC)c(=O)[nH]c1=O	-2.6	·	·	9.1	·	94.0
Cc1cccc(-c2cc3nc(C)cc(NCCCN(C)C)n3n2)c1	0.5	-1.0	87.0	6.5	99.0	94.0
CC(=O)c1ccc(NC(=O)Nc2cccc(Cl)c2)cc1	52.8*	8.0	106.0	-26.1	116.0	93.0
Cc1ccc(OCCC(=O)O)cc1	-0.8	-5.0	96.0	85.2*	92.0	98.0
CC1(C)CC[C@]2(CO)CC[C@]3(C)C(=CCC4[C@@]5(C)CC[C@H](O)[C@@](C)(CO)C5CC[C@]43C)[C@@H]2C1 (stereo partly drawn)	-1.0	·	·	-9.2	·	94.0
C=CCC[C@H](Cc1ccc(F)cc1)C(=O)OC[C@@H](NC(=O)[C@@H](CC=C)CC(=O)N(CCO)Cc1ccccc1)C(C)(C)C	4.0	·	·	12.6	·	89.0
Cc1onc(-c2ccccc2)c1C(=O)NNC(=S)NC(=O)c1ccc2c(c1)OCO2	86.5*	-1.0	104.0	-21.5	103.0	100.0
CCOC(=O)Cc1csc(NC(=O)/C=C/c2ccc(Br)o2)n1	-2.0	-19.0	83.0	-8.7	85.0	86.0
CCOC(=O)C1(C)CCN1C(=O)c1ccccc1OC(F)(F)F (stereo not drawn)	·	·	·	·	·	101.0
CC(=O)Nc1ccc(S(=O)(=O)N2CCN(c3nnnn3-c3ccccc3)CC2)cc1	-0.1	-2.0	93.0	102.1*	93.0	90.0
O=[N+]([O-])c1ccc(OCn2cncn2)cc1	1.2	·	·	14.7	·	90.0
CCC1=Nc2cc(C(=O)NCCCN3CCN(C)CC3)ccc2Sc2ccccc21	3.6	17.0	108.0	-21.5	123.0	109.0
CCOC(=O)N1CCN(Cc2nc3c(c(=O)n(C)c(=O)n3C)n2CCC(C)C)CC1	-4.9	6.0	105.0	129.4*	109.0	91.0
COc1ccc(OC)c(-c2cc(C(=O)O)c3cc4ccccc4cc3n2)c1	2.9	·	·	50.1*	·	100.0
O=C(COC(=O)c1ccccc1O)NC(=O)c1ccc(OC(F)F)cc1	-0.1	·	·	-0.3	·	95.0
Cc1ccc(NC(=O)COC(=O)CCc2c[nH]c3ccccc23)c(C)c1	-2.4	·	·	54.5*	·	96.0
CC(C)CSC1=NSC2=NC(=O)/C(=C\c3cccs3)C(=N)N12	70.4*	-1.0	98.0	74.9*	96.0	100.0
CC(=O)Oc1oc(-c2ccccc2)nc1C=Nc1ccccc1	57.1*	10.0	101.0	-13.8	100.0	87.0
O=C(CN1C(=O)NC(Cc2c[nH]c3ccccc23)C1=O)Nc1ccc(Br)cc1F (stereo not drawn)	0.3	·	·	-22.8	·	99.0
COc1cc(C(=O)NNC(=O)COc2ccccc2Cl)ccc1OCC(=O)N1CCOCC1	-1.0	·	·	2.7	·	95.0
SMILES	CRFR2-BP ag	MEKK2mut PB1 HTS	MEKK3 PB1 HTS	CRFR2-BP antag	MEKK2 WT-MEK5	ABCB6 inh MLPCN
O/N=C/c1cccc[n+]1CCCCCC[n+]1ccccc1/C=N/O	0.1	2.0	103.0	4.5	104.0	100.0
CCn1c(O)c(N=NC(=O)CNC(=O)c2cccnc2)c2ccccc21	4.2	·	·	-5.1	·	101.0
CCOc1ccc(S(=O)(=O)N2CCCC(C(=O)NCc3cccnc3)C2)cc1Cl (stereo not drawn)	-1.0	-2.0	101.0	8.0	98.0	93.0
N#Cc1cc(C(=O)c2cc(F)ccc2O)cn(-c2nccs2)c1=O	341.4*	-2.0	103.0	-416.0	96.0	211.0
CC1CN(C(=O)c2ccc(NS(=O)(=O)c3ccc(C(C)(C)C)cc3)cc2)CC(C)O1 (stereo not drawn)	56.8*	2.0	98.0	-58.1	100.0	94.0
CN1/C(=C\C=C(/C#N)C(=O)Nc2ccc(Cl)cc2)C(C)(C)c2ccccc21	140.7*	-1.0	98.0	-193.3	97.0	106.0
Cc1ccc(C)c(NC(=O)c2ccccc2NS(=O)(=O)c2cc([N+](=O)[O-])ccc2C)c1	63.0*	-3.0	102.0	77.9*	94.0	90.0
O=C(COC(=O)c1cnc(Cl)c(Cl)c1)NCCC1=CCCCC1	5.0	-4.0	90.0	86.4*	93.0	97.0
CCOc1cc(C(=S)N2CCOCC2)ccc1OC(=O)c1ccc(C)cc1	3.4	-2.0	98.0	12.2	93.0	91.0
O=C(NCC1CC1)c1ccccc1Cl	-1.4	9.0	107.0	3.9	107.0	103.0
CCc1ccc(S(=O)(=O)/N=C2\C=C(Nc3cccc(C(=O)O)c3)C(=O)c3ccccc32)cc1	-4.0	1.0	100.0	33.1	95.0	102.0
O=C(CCCCCN1C(=O)c2cccc3cccc(c23)C1=O)NCCO	-0.5	2.0	100.0	-1.1	98.0	96.0
Cc1noc(/C=C/N(C)C)c1S(=O)(=O)N1CCC(C(=O)Nc2ccc(Cl)cc2)CC1	-1.2	2.0	102.0	90.3*	96.0	98.0
Cc1cc(C)nc(SCc2ccc(C(=O)NNC(=O)Nc3cccc(Cl)c3)cc2)n1	0.1	-1.0	112.0	69.5*	99.0	106.0
N#Cc1ccsc1NC(=O)c1ccc(Cl)c([N+](=O)[O-])c1	66.7*	-11.0	98.0	72.1*	98.0	94.0
CC1C(=O)N(Cc2cn(CCC3OCCCO3)nn2)CCS(=O)(=O)N1Cc1ccc(-c2ccc(Cl)cc2)cc1 (stereo not drawn)	0.5	·	·	52.5*	·	99.0
O=C(N/N=C/c1ccc(O)cc1)c1ccncc1	-1.2	2.0	98.0	14.1	101.0	97.0
O=C(O)CCNC(=O)OCC1c2ccccc2-c2ccccc21	-5.3	6.0	99.0	59.7*	102.0	100.0
